# Laboratory results: PubChem BioAssay (NCI)
# Compounds without any hit were thinned out: in the full panel of roughly 79,000, 15% have a hit. A number with no mark means an inactive call. Activity calls are given as the source filed them. Cut-off read from the data, not from the text of the source: active = growth inhibition above about 70%; inactive = the rest.
# Legend:
# [1] = NCI Yeast Anticancer Drug Screen. Data for the rad50 strain (AID 155);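 note: 0% = growth of vehicle-only cultures of the same strain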; conditions: S. cerevisiae rad50 strain growth inhibition, stronger effect = higher value
# Method in brief: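 DNA repair mutant yeast, compound exposure, growth read-out; inhibition is taken relative to vehicle.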
# [2] = NCI Yeast Anticancer Drug Screen. Data for the mec2-1 strain (AID 157); conditions: S. cerevisiae mec2-1 strain, stronger effect = higher value
# Method in brief: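 Growth inhibition is read against vehicle-treated controls after compound exposure of the mec2-1 yeast strain, which is defective in DNA damage repair or cell cycle control.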
# [3] = NCI Yeast Anticancer Drug Screen. Data for the sgs1 mgt1 strain (AID 161);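 note: 0% = growth of cultures given vehicle only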; conditions: S. cerevisiae sgs1 mgt1 strain, stronger effect = higher value
# Method in brief: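 Yeast cells carrying a defined DNA-repair defect were exposed to test compounds. Growth inhibition was measured relative to vehicle-treated controls.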
# [4] = NCI Yeast Anticancer Drug Screen. Data for the cln2 rad14 strain (AID 165);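 note: 0% = growth equal to vehicle treated cultures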; conditions: S. cerevisiae cln2 rad14 strain, stronger effect = higher value
# Method in brief: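 Growth inhibition, relative to vehicle-treated controls, is the read-out. The test organism is a yeast strain with defined genetic alterations, cln2 rad14.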
# [5] = NCI Yeast Anticancer Drug Screen. Data for the bub3 strain (AID 167); conditions: S. cerevisiae bub3 mutant strain, stronger effect = higher value
# Method in brief: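 In this screen, a yeast mutant lacking normal mitotic checkpoint function is challenged with compound. Relative growth versus vehicle gives the inhibition value.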
# [6] = NCI Yeast Anticancer Drug Screen. Data for the mlh1 rad18 strain (AID 175); conditions: S. cerevisiae mlh1 rad18 strain growth inhibition, stronger effect = higher value
# Method in brief: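 Cells of a genetically altered yeast strain, deficient in DNA damage repair, were treated with compound. Their growth was then compared with that of vehicle-treated cultures to give inhibition.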
# [7] = at 5.0 µM (retest, dose inferred, filed as 0.5)
# [8] = at 50.0 µM (retest, dose inferred, filed as 5.0)
Structure (SMILES),"growth inhibition [1, 7]","growth inhibition [1, 8]",growth inhibition ([1]; at 50.0 µM),"growth inhibition [2, 7]","growth inhibition [2, 8]",growth inhibition ([2]; at 50.0 µM),"growth inhibition [3, 7]","growth inhibition [3, 8]",growth inhibition ([3]; at 50.0 µM),"growth inhibition [4, 7]","growth inhibition [4, 8]",growth inhibition ([4]; at 50.0 µM),"growth inhibition [5, 7]","growth inhibition [5, 8]",growth inhibition ([5]; at 50.0 µM),"growth inhibition [6, 7]","growth inhibition [6, 8]",growth inhibition ([6]; at 50.0 µM)
Clc1ccc(C2SCc3nc4ccccc4n32)c(Cl)c1 (stereo not given),-7%,96% (active),99% (active),-6%,97% (active),99.1% (active),4%,95% (active),99.2% (active),-17%,98% (active),97.9% (active),9%,96% (active),98.7% (active),-10%,94% (active),71.9% (active)
COc1ccc(/C(Cl)=C(\C=O)c2ccc(Cl)cc2)cc1,17%,17%,-4.05%,-10%,2%,7.7%,-17%,22%,27.8%,12%,26%,-8.85%,18%,54%,28.1%,-6%,27%,19.8%
Cc1ccccc1C(=O)C(C)c1ccccc1 (stereo not given),-19%,-6%,6.35%,-8%,-4%,9.25%,-2%,-7%,12.5%,-35%,-5%,44.4%,-8%,3%,4.5%,-24%,4%,-9.2%
Oc1ccc(N=Nc2ccc(Cl)cc2)cc1O,-30%,98% (active),98.4% (active),-8%,98% (active),98.3% (active),8%,98% (active),98.5% (active),-7%,97% (active),97.7% (active),-35%,98% (active),97.8% (active),-7%,98% (active),98.2% (active)
Cc1ccc(S(=O)(=O)NCCSSCCNS(=O)(=O)c2ccc(C)cc2)cc1,-4%,95% (active),93.5% (active),-3%,97% (active),96% (active),-2%,98% (active),96.6% (active),-6%,96% (active),94% (active),1%,95% (active),94.3% (active),1%,96% (active),95.4% (active)
Cc1ccc(C(=O)CC(N)C(=O)O)cc1 (stereo not given),-2%,0%,12.2%,3%,-2%,-3%,-1%,-1%,-3.05%,2%,1%,89% (active),2%,-2%,-2.25%,-1%,3%,8.95%
CNC(=O)OC1/C(C)=C\C(C)C(O)C(OC)CC(C)CC2=C(OC)C(=O)C=C(C2=O)N(C)C(=O)/C(C)=C/C=C\C1OC (stereo not given),-24%,25%,65%,-28%,70% (active),83.8% (active),-22%,39%,65.8%,8%,68%,50%,9%,80% (active),73.6% (active),-3%,68%,51%
O=C(Nc1ccccc1Cl)c1cccnc1,-146%,-174%,6.55%,-48%,-56%,14.8%,-56%,-70%,9.25%,-48%,-63%,51.6%,-63%,-81%,-7.4%,-112%,-123%,4.45%
CC(C)C1=C(O)c2ccccc2C(=O)C1=O,-9%,97% (active),86.8% (active),13%,94% (active),78.7% (active),38%,97% (active),90.5% (active),-21%,86% (active),62.6%,11%,97% (active),84.3% (active),18%,98% (active),90.2% (active)
O=S1(=O)c2ccccc2C(=NO)c2ccccc21,-5%,-9%,-7.95%,-3%,-26%,13.2%,-7%,-21%,-15.4%,3%,0%,66%,-1%,-17%,7.7%,-3%,-21%,-3.55%
